# Positions count from the first letter of the chain named. The full ranking holds about 16,000 sequences; the median of “ka relative to ugcaugu” is about 0.096, and the highest 2% start at about 0.35. The sample as a whole holds a higher share of the highest values than the screen did.
# T1: RBFOX1 RRM RbFoxmut (Fox-RRM*) (Homo sapiens, UniProt Q9NWB1 109-208, R118D;E147R;N151S;E152T)
# T1 sequence: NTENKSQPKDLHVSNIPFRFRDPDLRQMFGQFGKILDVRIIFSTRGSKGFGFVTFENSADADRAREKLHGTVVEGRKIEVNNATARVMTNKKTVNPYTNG
# B1: GAAUACU (DNA:RNA)
# RNA: GGGAGACCGGAAUUCAGAUUGUCCGAAUACUUUAAAUCCCGUCGUAGCCACCA
# DNA 1: CAATCTGAATTCCGGTCTCCC
# DNA 2: TGGTGGCTACGACGGGATT
# B2: CCUCACA (DNA:RNA)
# RNA: B1 RNA with G25C, A26C, A27U, U28C, U31A
# DNA 1: CAATCTGAATTCCGGTCTCCC
# DNA 2: TGGTGGCTACGACGGGATT
# B3: GGAUUGA (DNA:RNA)
# RNA: B1 RNA with A26G, A29U, C30G, U31A
# DNA 1: CAATCTGAATTCCGGTCTCCC
# DNA 2: TGGTGGCTACGACGGGATT
# B4: GUCGUCU (DNA:RNA)
# RNA: B1 RNA with A26U, A27C, U28G, A29U
# DNA 1: CAATCTGAATTCCGGTCTCCC
# DNA 2: TGGTGGCTACGACGGGATT
# B5: GUCUUGU (DNA:RNA)
# RNA: B1 RNA with A26U, A27C, A29U, C30G
# DNA 1: CAATCTGAATTCCGGTCTCCC
# DNA 2: TGGTGGCTACGACGGGATT
# B6: GGCUUGC (DNA:RNA)
# RNA: B1 RNA with A26G, A27C, A29U, C30G, U31C
# DNA 1: CAATCTGAATTCCGGTCTCCC
# DNA 2: TGGTGGCTACGACGGGATT
# B7: GCUUGUC (DNA:RNA)
# RNA: B1 RNA with A26C, A27U, A29G, C30U, U31C
# DNA 1: CAATCTGAATTCCGGTCTCCC
# DNA 2: TGGTGGCTACGACGGGATT
# B8: GUCUUGC (DNA:RNA)
# RNA: B1 RNA with A26U, A27C, A29U, C30G, U31C
# DNA 1: CAATCTGAATTCCGGTCTCCC
# DNA 2: TGGTGGCTACGACGGGATT
# B9: GUCUUGA (DNA:RNA)
# RNA: B1 RNA with A26U, A27C, A29U, C30G, U31A
# DNA 1: CAATCTGAATTCCGGTCTCCC
# DNA 2: TGGTGGCTACGACGGGATT
# B10: GUCUUAA (DNA:RNA)
# RNA: B1 RNA with A26U, A27C, A29U, C30A, U31A
# DNA 1: CAATCTGAATTCCGGTCTCCC
# DNA 2: TGGTGGCTACGACGGGATT
# B11: GUUUGUC (DNA:RNA)
# RNA: B1 RNA with A26U, A27U, A29G, C30U, U31C
# DNA 1: CAATCTGAATTCCGGTCTCCC
# DNA 2: TGGTGGCTACGACGGGATT
# B12: UCGUGCG (DNA:RNA)
# RNA: B1 RNA with G25U, A26C, A27G, A29G, U31G
# DNA 1: CAATCTGAATTCCGGTCTCCC
# DNA 2: TGGTGGCTACGACGGGATT
# B13: UCGCCAG (DNA:RNA)
# RNA: GGGAGACCGGAAUUCAGAUUGUCCUCGCCAGUUAAAUCCCGUCGUAGCCACCA
# DNA 1: CAATCTGAATTCCGGTCTCCC
# DNA 2: TGGTGGCTACGACGGGATT
# B14: ACGUCCU (DNA:RNA)
# RNA: B1 RNA with G25A, A26C, A27G, A29C
# DNA 1: CAATCTGAATTCCGGTCTCCC
# DNA 2: TGGTGGCTACGACGGGATT
# B15: AACCAGA (DNA:RNA)
# RNA: B1 RNA with G25A, A27C, U28C, C30G, U31A
# DNA 1: CAATCTGAATTCCGGTCTCCC
# DNA 2: TGGTGGCTACGACGGGATT
# B16: CAAACUC (DNA:RNA)
# RNA: B1 RNA with G25C, U28A, A29C, C30U, U31C
# DNA 1: CAATCTGAATTCCGGTCTCCC
# DNA 2: TGGTGGCTACGACGGGATT
# B17: AGAAGAU (DNA:RNA)
# RNA: B1 RNA with G25A, A26G, U28A, A29G, C30A
# DNA 1: CAATCTGAATTCCGGTCTCCC
# DNA 2: TGGTGGCTACGACGGGATT
# B18: UCCCCGG (DNA:RNA)
# RNA: B13 RNA with G27C, A30G
# DNA 1: CAATCTGAATTCCGGTCTCCC
# DNA 2: TGGTGGCTACGACGGGATT
# B19: AAAAAGC (DNA:RNA)
# RNA: B1 RNA with G25A, U28A, C30G, U31C
# DNA 1: CAATCTGAATTCCGGTCTCCC
# DNA 2: TGGTGGCTACGACGGGATT
# B20: AAAUUGC (DNA:RNA)
# RNA: B1 RNA with G25A, A29U, C30G, U31C
# DNA 1: CAATCTGAATTCCGGTCTCCC
# DNA 2: TGGTGGCTACGACGGGATT
# Molecular target: T1, RBFOX1 RRM RbFoxmut (Fox-RRM*)
# Test: EMSA; HiTS-Eq, 1 nM pool, 10 min; buffer printed only for the single-RNA assays: 10 mM Tris pH 7.5, 150 mM NaCl, 3.4 mM EDTA, 0.001% NP-40, 30 C
# Settings: tags: His6 N-terminal (pET28a); label: 5' 32P
# Procedure, shortened: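 A pool of RNA with 7 randomized nucleotides, 5′-radiolabelled and with DNA-annealed flanks, was equilibrated at 1 nM for 10 min in 50 µL with purified RbFox RRM, wild type or mutant, across increasing protein concentrations. Free RNA was separated by 8% native PAGE, excised, reverse-transcribed, barcoded by PCR and sequenced. Relative association constants were obtained from read-count changes of each RNA species versus the control reaction and normalised to the cognate motif.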
row,Binder,binding signal
1,B1,0.0832 KA relative to UGCAUGU
2,B2,0.108 KA relative to UGCAUGU
3,B3,0.278 KA relative to UGCAUGU
4,B4,0.0809 KA relative to UGCAUGU
5,B5,0.639 KA relative to UGCAUGU
6,B6,0.199 KA relative to UGCAUGU
7,B7,0.248 KA relative to UGCAUGU
8,B8,0.502 KA relative to UGCAUGU
9,B9,0.407 KA relative to UGCAUGU
10,B10,0.0967 KA relative to UGCAUGU
11,B11,0.305 KA relative to UGCAUGU
12,B12,0.147 KA relative to UGCAUGU
13,B13,0.0961 KA relative to UGCAUGU
14,B14,0.0891 KA relative to UGCAUGU
15,B15,0.107 KA relative to UGCAUGU
16,B16,0.0603 KA relative to UGCAUGU
17,B17,0.0749 KA relative to UGCAUGU
18,B18,0.0768 KA relative to UGCAUGU
19,B19,0.0699 KA relative to UGCAUGU
20,B20,0.0959 KA relative to UGCAUGU

# Source: PMC9911399, “Two distinct binding modes provide the RNA-binding protein RbFox with extraordinary sequence specificity”
